Data reported in PubChem BioAssay AID1347426 (Functional Genomics Laboratory (NCATS/FGL), 2020).
In all, about 31,000 sequences went through this assay and about 1,400 (4.5%) were called active. This is one part of a sample in which actives are shown more often than they occur. Unmarked numbers belong to inactive results.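 The calls were made as follows: active = median seed-adjusted z-score above 1 or below -1; inactive = the rest.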

experiment: Novel Modifiers of Survival Motor Neuron (SMN) Protein: Gene Identification via Genome-wide siRNA Screen; conditions: HEK293T SMN2-luciferase reporter, siRNA knockdown, 72 h; actives lie on both sides;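 also: luminescence tracks full-length SMN protein made from the SMN2 reporter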
Procedure, shortened: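 Luciferase signal, proportional to full-length SMN made from an SMN2 cDNA reporter in stable HEK293T cells, was read 72 h after siRNA reverse transfection. Values were expressed as MAD scores after non-targeting-control normalization and log10 conversion; seed analysis flagged off-targets.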

| Sequence | median seed-adjusted z-score |
| --- | --- |
| GCACCAUUACUAUAGAGGATT against PTH2R | -0.492 |
| GAGCGUGACUGGGUUCUAATT against DDX5 | 0.891 |
| CACCCAACACCAAACUGUATT against HSPB6 | 0.394 |
| CAAGAAUUCCGAUUUCCAATT against GNGT2 | -0.289 |
| GGUUUUUCAAGUACGAAAATT against RPS6KB1 | 1.4 (active) |
| CAGAGGUUGUGACACGAAATT against PAK1 | -0.168 |
| CGUCAGUGCUUCGCAUACATT against ZBTB45 | 0 |
| CCCAGACAAAUUACCUAUATT against CAD | 2.37 (active) |
| GGAAGGCUCCAAACGGAAATT against PBRM1 | -0.118 |
| GGAGGAGCCUAAGAUGUCATT against ZNF442 | 1.06 (active) |
| GACUGGUUAUUACGUCUUATT against SYNJ1 | 0 |
| GCCUCAGAAUUUAAUCAAATT against ALB | -0.153 |
| UGACCAUCGUCUACAAGAATT against COPZ2 | -1.23 (active) |
| AGUAGAACGUGUACGCAGATT against MGST1 | -0.0144 |
| CACUCGCAGUUAAUAUCAUTT against AZIN1 | -1.14 (active) |
| GCUGUGCCUUAUAACCGAATT against LRRK2 | -0.671 |
| GGGCAGAUGACACCUUUGATT against TCEB2 | 1.28 (active) |
| GGCUCCUUAUAUGACUAUUTT against ACVR1C | -0.0005 |
| GAGUGAUUCUAGCCUCUAATT against SEC61A1 | 0.312 |
| GCUUUCGUCAAGUCAAAGATT against TIRAP | -0.431 |
| CAGACACCUUCAUACCUUATT against BHMT | 0 |
| UCAUGUAUGUGGGAGCCAATT against SNCG | -0.169 |

| Sequence | median seed-adjusted z-score |
| --- | --- |
| GCACCUCUACAGGAACUUUTT against TSC2 | 1.11 (active) |
| GGGCGAGUAUUAUGACUAUTT against MYO15A | 0.0508 |
| GGAAUCUCAUUUUAUCGUATT against SLC7A2 | -0.245 |
| UGAGAGCCCUAUUCCAGUATT against UBASH3A | -1.1 (active) |
| CCUUAGUUCUUCCUCGGAATT against PARP12 | -0.287 |
| GCAUGUUCCAGAUCUAUCATT against DRD5 | -0.18 |
| GCUAGACACCGGACCAAAATT against MMP28 | 0.862 |
| CGCAAUAACUGUUUGGUAUTT against EGLN1 | 2.05 (active) |
| GGUCCAACAUGCAAUCCAATT against EDEM3 | 0.119 |
| GAAGUUUACUUAUCUGGGUTT against PRKAB1 | 0.536 |
| CCAACUGUGUGGCAGAACGTT against FKBP9L | 0.666 |
| GCAUACCUCAGUUCCAAGATT against CDY2A | 0.75 |
| GCAUGAUGGAUGUUGAUCATT against CCT5 | 0 |
| GCUCAAUGCAGGUAUUCAATT against KLF8 | 0.0976 |
| UGAAGACCCAGAGAUGUAATT against PTN | -0.174 |
| GGAUGUAGCUGUCAACUGUTT against HSD17B10 | -0.355 |
| GGGUUACAGCUAAAAUUGUTT against OC90 | 0.216 |
| GAAGAUUGCUAAUGACAAUTT against GOT1 | 0.0103 |
| GUAGGUGAGUGGAAAUUCATT against DRD2 | -0.0273 |
| AGCUCUUUGCUACAGAUGATT against ACAD8 | 1.06 (active) |
| GAACUUCAUAGUACAGCGATT against CTNNAL1 | 0.229 |
| GAAGGAAGAUGGUAAGGGATT against IL6ST | -0.518 |

| Sequence | median seed-adjusted z-score |
| --- | --- |
| CAUCAUUACGAUUAGCCUATT against ARFGAP3 | 0.00412 |
| GGAGUUGAUUUUAUGAUUATT against RAB30 | 0.395 |
| GCUAUGGUGCUGUCGCUUATT against RHOXF2 | -0.331 |
| CAAUAGUCCUGAGACCGAATT against MYST3 | -0.49 |
| GAUUAAUCCUUCAAUGAUUTT against TAF9B | -0.0247 |
| GGUCUACCGGAUUAUCACATT against BRD2 | -0.242 |
| GGUAGACUGUCAUCGUGAATT against RAD50 | 0.266 |
| CAGACUCUCCGAUCUCUGATT against NRIP3 | -0.699 |
| CGCUCAUGGACUUCGCCUATT against ZBTB7A | -0.344 |
| GGAGGGUCUUCAUCGCUGATT against POLR2C | -2.95 (active) |
| GGACAAUCUUAUUCCUAUUTT against CFHR4 | -0.0972 |
| GCCGAGUCAGUAUCUAUGATT against STARD13 | -0.0337 |
| CAUUGACCACUACAAGUAATT against ITFG1 | -0.417 |
| GCAGAGAUCAGCAACGUGATT against KRT77 | -0.0863 |
| CGCAUACUCUCGCCCUGUATT against ZNHIT2 | -0.339 |
| GCCUCACGUUUGUCAGUAUTT against WNK3 | -0.466 |
| CCCUUUUACUAUUCAGCGATT against PPP4R2 | 0.211 |
| CAUUCACUUUGACACCAUATT against HSD17B7 | 0.0836 |
| GGCUAUACAUGGAUAGCAATT against SLITRK1 | 0.215 |
| GCGAAAACAUGGAUGUUCUTT against HERC2 | 0.98 |
| GGAGAGUGGUGAUCGGAUATT against MYOM3 | -0.012 |
| GGAUGUCGGCAACACGGAATT against MYBPC3 | 0.304 |

| Sequence | median seed-adjusted z-score |
| --- | --- |
| GGAGCAGACGGUGACCAAATT against CIB3 | 0.234 |
| CAACAUGCCCAUUCGCUUUTT against ADIPOQ | 0.557 |
| GCCCUCCUGUGCAACCAUATT against SPRR2G | 0.358 |
| UUGUGGAUGUUGAACCUAATT against SNRPD1 | -2.97 (active) |
| GGGCUACAAACUGAACAAATT against LOC81691 | -0.285 |
| GCAGAUCUCGCUACAGGGATT against SFRS2B | -0.272 |
| CCUCUAACCUUAGAUGAAATT against GTF2E2 | -1.32 (active) |
| UGCUGACCUCGUUACCUUUTT against UCP3 | 1.23 (active) |
| ACAUCAAAACACCAGCUUUTT against YBX2 | 0.362 |
| CAAAACUAGUAAUCCUUAUTT against CDK8 | -1.47 (active) |
| GGAGUGAUGAUAACGAGGATT against LATS1 | 0 |
| GGUCAAAGAGUUAUAGAUUTT against MKKS | 1.03 (active) |
| CAACUUCACUCAGAACCCATT against MARCO | 0.137 |
| GGUGGAUGCUCAAUCCAGATT against FOXO1 | 0.0591 |
| CAAACGACCUUUGCCCAAATT against MED17 | -2.06 (active) |
| GGAUGGGUCUCGCAAAAUATT against ZFYVE1 | -0.546 |
| GCCUAUAGGAUUGAACCAATT against DDHD2 | 0.447 |
| GCAUCGAGCAGGAACAGAATT against ATP2B2 | 1.37 (active) |
| AAGACGAACUUGAGCUGGATT against MAPK8IP1 | 0.576 |
| CGACCAUCAUGGAAAACAUTT against ABCB8 | -0.558 |
| ACAUCUUCAAGGCCCUUUUTT against CTDSP2 | 0.498 |
| GAUCGUUGCAAAGUUCUUATT against CPSF6 | -2.38 (active) |

| Sequence | median seed-adjusted z-score |
| --- | --- |
| GAAAGUGCUCGGUGCCUUUTT against HBB | -0.151 |
| GGCAUUAUCUGGAUCACUUTT against PATE1 | 1.21 (active) |
| GAAACGAUAUGAAUGUAAATT against ZNF491 | 0.0642 |
| UGAGGACAAGGAUUUGGAATT against EIF2S2 | 0.576 |
| GGAGGACAUCGACCAGAUATT against APBA1 | 0.305 |
| CACUGAUUUUGGAUGCUCUTT against HES1 | -0.262 |
| CCGUGGUUACAGAAACGUATT against ABHD3 | -0.126 |
| CAUUUUCAGUCUUUAGAAATT against RNF34 | -0.0857 |
| CAGCUUUACGAGUAUGCAATT against HS6ST3 | -0.405 |
| AGGCUGCGUUUGGACCAGATT against PAPLN | -0.186 |
| GCCUAUCAGGAUCCCAGCATT against RIN1 | -0.0694 |
| CGAAAGGAAACCUAACGAATT against HIVEP2 | 0.294 |
| CGUGGGUAAUGAUGCGGAATT against TOM1 | 0.774 |
| GCCUUCCACGCUUUCCUGATT against RGS16 | 0 |
| GCAUAUGAUUUUAUGGUAATT against FBXW7 | 0 |
| GGUAAAAUCAAGUACCAUATT against TIGD2 | -0.13 |
| CGGUGAAGGUGCUAAAGGATT against RAD23A | -1.13 (active) |
| GCGCUUCUGGUGUACGACATT against RAB17 | 0.473 |
| CGUAUAGUCAAAGCUCAAATT against ZNF24 | 0.388 |
| CUCUUUGACCGGUUGCUCATT against EGLN2 | -0.349 |
